Compound activity: PubChem BioAssay, Broad Institute
MITF TRPM1 HTS = activators of MITF-driven TRPM1 promoter activity in SK-MEL-5 cells | SK-MEL-5 TRPM1-promoter luciferase, 24 h; % of positive control, neutral wells = 0 | activation, % at 12.5 µM | 300,000 tested, 0.75% active;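 active = mean activation of at least 80% with every replicate also reaching 80%; inconclusive = mean reaches 80% but some replicate falls short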;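 also: 0% = neutral control wells and 100% = parthenolide positive control wells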
miR-122 sensor = miR-122 inhibition in Huh7 cells | Huh7 miR-122 Renilla luciferase sensor, 48 h; neutral wells = 0, positive control = 100 | activation (reporter increase), % at 12.5 µM | 340,000 tested, 0.3% active | AID 602342;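 active = mean replicate activation score at least 90 and every replicate individually at or above 90; inconclusive = only one of the two criteria met; inactive = neither criterion met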;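 also: higher luciferase means less miR-122 activity so hits act as miR-122 inhibitors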
Wnt bcat act = activators of Wnt/beta-catenin signaling; Wnt/beta-catenin reporter cell assay, activator, plate reader; activation, % at 9.35 µM; 300,000 tested, 1.2% active; AID 743398; in the data active = activation above about 30%, passing the limit was not always enough; inconclusive = no clear call, values can overlap the other calls;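 also: 0% = neutral control wells and 100% = positive control wells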
NSD2 inh = inhibitors of human histone methyltransferase NSD2 | O96028 | NSD2 peptide methylation, AlphaScreen, 120 min | inhibition, % at 12.5 µM | 310,000 tested, 0.54% active
Target sequence (O96028 whole entry, looked up): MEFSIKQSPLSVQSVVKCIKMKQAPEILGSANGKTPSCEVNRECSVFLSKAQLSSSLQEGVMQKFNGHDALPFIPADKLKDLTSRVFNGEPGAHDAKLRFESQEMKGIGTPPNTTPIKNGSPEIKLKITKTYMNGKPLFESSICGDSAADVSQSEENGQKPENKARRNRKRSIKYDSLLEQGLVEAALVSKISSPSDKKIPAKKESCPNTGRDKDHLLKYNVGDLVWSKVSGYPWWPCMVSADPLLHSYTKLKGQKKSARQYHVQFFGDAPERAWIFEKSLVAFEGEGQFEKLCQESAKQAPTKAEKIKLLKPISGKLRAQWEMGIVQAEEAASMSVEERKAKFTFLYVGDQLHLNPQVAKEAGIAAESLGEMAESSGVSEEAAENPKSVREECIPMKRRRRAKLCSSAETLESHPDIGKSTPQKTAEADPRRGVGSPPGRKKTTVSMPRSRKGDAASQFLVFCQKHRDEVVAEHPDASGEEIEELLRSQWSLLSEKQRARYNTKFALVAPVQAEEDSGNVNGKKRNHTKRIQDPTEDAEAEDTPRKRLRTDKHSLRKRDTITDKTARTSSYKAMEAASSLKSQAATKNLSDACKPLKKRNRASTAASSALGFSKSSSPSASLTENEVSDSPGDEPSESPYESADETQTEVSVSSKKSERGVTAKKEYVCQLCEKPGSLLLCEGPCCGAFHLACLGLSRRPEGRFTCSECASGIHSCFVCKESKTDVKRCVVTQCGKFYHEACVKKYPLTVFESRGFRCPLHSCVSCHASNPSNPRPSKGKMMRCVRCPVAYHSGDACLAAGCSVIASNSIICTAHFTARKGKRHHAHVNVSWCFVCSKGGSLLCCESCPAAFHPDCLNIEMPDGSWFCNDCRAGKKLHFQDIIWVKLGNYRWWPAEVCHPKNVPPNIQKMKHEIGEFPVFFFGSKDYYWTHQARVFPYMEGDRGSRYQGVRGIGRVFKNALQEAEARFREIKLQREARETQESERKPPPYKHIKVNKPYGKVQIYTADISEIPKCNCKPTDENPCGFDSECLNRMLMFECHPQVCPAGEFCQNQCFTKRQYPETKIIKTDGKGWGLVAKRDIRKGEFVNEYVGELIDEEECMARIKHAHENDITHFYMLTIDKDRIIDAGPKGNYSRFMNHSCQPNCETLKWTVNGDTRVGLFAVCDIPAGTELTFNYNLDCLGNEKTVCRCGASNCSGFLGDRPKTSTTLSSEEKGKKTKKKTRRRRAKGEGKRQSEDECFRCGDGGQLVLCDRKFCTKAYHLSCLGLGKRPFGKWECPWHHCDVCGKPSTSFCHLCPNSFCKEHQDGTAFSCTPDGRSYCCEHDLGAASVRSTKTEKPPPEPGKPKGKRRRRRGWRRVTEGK
DYRK1A inh = Dyrk1A (rat) kinase inhibition. Q63470. ADP-Glo luminescence, NFATc1 peptide. inhibition, % at 12.5 µM. 310,000 tested, 0.43% active;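 also: plate controls were vehicle with enzyme for no effect and no enzyme for full effect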
INS-1E GSIS act = GLuc luminescence reporter in INS-1E cells, primary screen for activators of glucose-dependent secretion of insulin | INS-1E GLuc reporter insulin secretion, 2-3 h | activation, % at 16.6 µM | 370,000 tested, 0.61% active | AID 743287;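 active = lowest replicate activation of at least 40%, so every replicate reaches that level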;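 also: 0% = median of neutral control wells and 100% = median of IBMX positive control wells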
* marks the source's active call; other numbers are inactive results; ! = a repeat was not active; [ ] = remark or other dose. Most compounds without a hit are left out; they make up all but 2.4% or so of the library. Rule as the data show it, unless noted: active = inhibition above about 50%; inactive = the rest.

How did COc1ccc(/C=C/C(=O)Nc2cc(=O)n(C)c(=O)n2C)cc1 do in these assays?
MITF TRPM1 HTS: 39; miR-122 sensor: -2; NSD2 inh: 0; DYRK1A inh: 5; INS-1E GSIS act: 2

What do the screens show for `C[C@H]1CN([C@@H](C)CO)C(=O)c2cc(NC(=O)CCCN(C)C)ccc2O[C@@H]1CN(C)Cc1ccncc1`?
miR-122 sensor: -1[16.7 µM]; INS-1E GSIS act: 12

What do the screens show for `O=[N+]([O-])c1ccc(COc2cccnc2)cc1`?
MITF TRPM1 HTS: 17; Wnt bcat act: -1; NSD2 inh: -4; INS-1E GSIS act: -2

How did O=C(N/C(=C/c1ccc(Cl)cc1)c1nc2ccccc2[nH]1)c1ccco1 do in these assays?
MITF TRPM1 HTS: 7; miR-122 sensor: 67; Wnt bcat act: 4; NSD2 inh: -2; DYRK1A inh: -1; INS-1E GSIS act: -8

What do the screens show for `COc1ccc2c3c(n(C)c2c1)[C@H](CO)N(CC1CC1)CC31CCN(C(=O)c2ccc3c(c2)OCO3)CC1`?
INS-1E GSIS act: 4

Results for CCC(=O)OCC(=O)Nc1ccc(OC)cc1[N+](=O)[O-] ?
MITF TRPM1 HTS: 2; miR-122 sensor: 3; Wnt bcat act: 0; NSD2 inh: -2; DYRK1A inh: -1; INS-1E GSIS act: 4

How did COc1ccccc1-c1ccc2c(c1)O[C@H](CN(C)CC1CC1)[C@H](C)CN([C@@H](C)CO)S2(=O)=O do in these assays?
miR-122 sensor: 18[16.7 µM]; INS-1E GSIS act: 0

What do the screens show for `Cc1ccc(Nc2ncnc3nc[nH]c23)cc1Cl`?
miR-122 sensor: 1; Wnt bcat act: 13; DYRK1A inh: -1; INS-1E GSIS act: 0

How did O=C(CCc1ccccc1)Nc1ccc2ccccc2n1 do in these assays?
MITF TRPM1 HTS: 100*; Wnt bcat act: 56*; NSD2 inh: -2; DYRK1A inh: 8; INS-1E GSIS act: -17

Results for CC1(O)C(c2ccccc2)=Nc2ccccc21 (stereo not drawn) ?
miR-122 sensor: -1; Wnt bcat act: 61*; NSD2 inh: -2

Results for COc1ccc(NC(=O)CSc2nccn2Cc2ccco2)cc1 ?
MITF TRPM1 HTS: 57; miR-122 sensor: 0; Wnt bcat act: 36*; NSD2 inh: 0; DYRK1A inh: -4; INS-1E GSIS act: 14

What do the screens show for `N#Cc1cccc(-c2ccc(C3[C@H]4CNC[C@@H]3N4Cc3cc(-c4ccccc4)on3)cc2)c1` (stereo partly drawn)?
INS-1E GSIS act: 72*!

Results for CO[C@H](CN(C)C(=O)Nc1ccc(F)cc1)[C@@H](C)CN(Cc1ccccc1Cl)[C@@H](C)CO ?
INS-1E GSIS act: 8

What do the screens show for `Cc1cc(NC(=O)COc2cccc(C)c2C)no1`?
MITF TRPM1 HTS: 44; miR-122 sensor: 1; Wnt bcat act: 1; DYRK1A inh: 2; INS-1E GSIS act: 5

How did CN(C)S(=O)(=O)c1cc(NC(=O)[C@H](Cc2ccccc2)N2C(=O)c3ccccc3C2=O)ccc1Cl do in these assays?
MITF TRPM1 HTS: -5; Wnt bcat act: 31*; NSD2 inh: 24; DYRK1A inh: 3; INS-1E GSIS act: -28

What do the screens show for `Cc1ccc(Nc2nc(Cl)nc(NC(C)(C)C)n2)cc1`?
MITF TRPM1 HTS: 100*; miR-122 sensor: -6; Wnt bcat act: 10; NSD2 inh: -4; DYRK1A inh: 2; INS-1E GSIS act: -13

How did COc1ccc(C(C)(C)C)cc1S(=O)(=O)n1ccnc1C do in these assays?
MITF TRPM1 HTS: 13; miR-122 sensor: 95*; Wnt bcat act: 0; NSD2 inh: -2; DYRK1A inh: -3; INS-1E GSIS act: 2

What do the screens show for `O=C(NC(=S)Nc1cccc([N+](=O)[O-])c1)c1ccco1`?
MITF TRPM1 HTS: 21; miR-122 sensor: 2; Wnt bcat act: 14; NSD2 inh: -2; DYRK1A inh: -2; INS-1E GSIS act: 22

What do the screens show for `COc1cc(CNCCc2ccccc2)cc(Cl)c1OCc1ccccc1`?
MITF TRPM1 HTS: -2; miR-122 sensor: 1; Wnt bcat act: -22; NSD2 inh: -1; DYRK1A inh: -7; INS-1E GSIS act: 122*

How did CCOC(=O)C1(C)CCCCN1C(=O)c1cccc(Cl)c1 (stereo not drawn) do in these assays?
miR-122 sensor: -2; Wnt bcat act: -1; NSD2 inh: -2; INS-1E GSIS act: 96*

How did COc1ccc(NC(=O)C2(c3ccc(NC(=O)c4ccc(OC)cc4)cc3)CCCC2)cc1 do in these assays?
MITF TRPM1 HTS: 3; miR-122 sensor: 1; NSD2 inh: 0; DYRK1A inh: -3; INS-1E GSIS act: 98*

Results for CCOc1ccc(NC(=O)Cc2ccccc2)c([N+](=O)[O-])c1 ?
MITF TRPM1 HTS: -2; miR-122 sensor: 13; NSD2 inh: 4; DYRK1A inh: -6; INS-1E GSIS act: -5

Results for O=c1oc(CCCO)cc2ccc(C#Cc3cccnc3)cc12 ?
MITF TRPM1 HTS: 46; Wnt bcat act: 22; DYRK1A inh: 12

Results for CC(C)C#Cc1cnc2c(c1)C(=O)N([C@@H](C)CO)C[C@@H](C)[C@H](CN(C)C(=O)Nc1cccc(F)c1)O2 ?
miR-122 sensor: -1[16.7 µM]; INS-1E GSIS act: -29

How did c1ccc2[nH]c(-c3ccncc3)nc2c1 do in these assays?
MITF TRPM1 HTS: 41; Wnt bcat act: 2; NSD2 inh: -2; DYRK1A inh: 32; INS-1E GSIS act: -33

What do the screens show for `COC(=O)c1cnc(SCC(=O)c2ccccc2)n1C`?
MITF TRPM1 HTS: 33; miR-122 sensor: 4; Wnt bcat act: 32*; NSD2 inh: -1; DYRK1A inh: 9; INS-1E GSIS act: 8

How did COc1ccc(-c2nc(-c3cccnc3)no2)cc1 do in these assays?
Wnt bcat act: 53*; NSD2 inh: -1; INS-1E GSIS act: 4

How did CCCC(=O)Nc1ccc2c(c1)C(=O)N(C)C[C@@H](OC)[C@@H](C)CN(C(=O)c1cnccn1)[C@@H](C)CO2 do in these assays?
miR-122 sensor: -2[16.7 µM]; INS-1E GSIS act: 7

What do the screens show for `OC[C@@H]1[C@@H](c2ccc(C#CC3(O)CCCC3)cc2)[C@H]2CN(Cc3cccnc3)CCCCN12`?
miR-122 sensor: 0[16.7 µM]; INS-1E GSIS act: 12

What do the screens show for `COc1ccc(/C=C/c2nc(-c3ccccc3O)n[nH]2)cc1OC`?
MITF TRPM1 HTS: 143*; miR-122 sensor: 2; Wnt bcat act: 24; NSD2 inh: 0; DYRK1A inh: -1; INS-1E GSIS act: -9

What do the screens show for `CC(=O)N1CCN(C2=Nc3cccc4cccc2c34)CC1`?
MITF TRPM1 HTS: 20; miR-122 sensor: -2; Wnt bcat act: 11; DYRK1A inh: 12

What do the screens show for `COc1ccccc1C(=O)O/N=C(\N)c1ccccc1Cl`?
MITF TRPM1 HTS: 41; miR-122 sensor: -6; Wnt bcat act: 70*; NSD2 inh: -2; DYRK1A inh: 5; INS-1E GSIS act: 16

What do the screens show for `O=C(NC1CCCCCC1)c1ccc2c(=O)n3c(nc2c1)CCCCC3`?
MITF TRPM1 HTS: 92*; miR-122 sensor: 11; NSD2 inh: 1; DYRK1A inh: 7; INS-1E GSIS act: 4
